Experimental data reported in PubChem BioAssay.
Calls of active or inactive are those of the source.

Columns and labels:
[1] = test system: PRMT1 (protein arginine N-methyltransferase 1); experiment: PRMT1 binders on small-molecule microarrays, primary screen, biochemical, small-molecule microarray, 635 nm fluorescence (AID 1088); settings: small-molecule microarray binding, higher = more signal;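 also: binding of Prmt1 protein to compounds spotted on small-molecule microarray slides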
[2] = yeast growth modulation, basal conditions, primary screen, YJM789 clinical isolate, OD600, 24 h (AID 1089);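 also: growth of clinical yeast isolate S. cerevisiae YJM 789 seeded 1000 cells per well; test concentration not given here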; settings: S. cerevisiae YJM789 growth, higher = more signal, called active from +8 up or from −8 down
[3] = fission yeast growth modulation, primary screen, strain 972, OD600, 24 h, no modulator (AID 1090);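 also: basal condition with compound alone and no growth modifier present; test concentration not given here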; settings: S. pombe 972 growth, higher = more signal, called active from +8 up or from −8 down
[4] = S. cerevisiae growth modulation with rapamycin, primary screen, strain BY4716, OD600, 96 h (AID 1091); settings: higher = more signal, called active from +8 up or from −8 down; also: test concentration not given here
[5] = target: Torsin-1A-interacting protein 2 (Homo sapiens) (UniProt Q8NFQ8); experiment: LULL1 binders on small-molecule microarray, primary screen, cell lysate, human LULL1 lysate, 635/667 nm fluorescence (AID 1092); settings: hLULL1 lysate binding, 635 nm fluorescence, higher = more signal;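 also: probe is lysate of COS7 cells overexpressing human LULL1; score merges per-feature 667 nm fluorescence with signal-to-noise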
Sequence of Torsin-1A-interacting protein 2 (Homo sapiens) (Q8NFQ8 whole entry, looked up): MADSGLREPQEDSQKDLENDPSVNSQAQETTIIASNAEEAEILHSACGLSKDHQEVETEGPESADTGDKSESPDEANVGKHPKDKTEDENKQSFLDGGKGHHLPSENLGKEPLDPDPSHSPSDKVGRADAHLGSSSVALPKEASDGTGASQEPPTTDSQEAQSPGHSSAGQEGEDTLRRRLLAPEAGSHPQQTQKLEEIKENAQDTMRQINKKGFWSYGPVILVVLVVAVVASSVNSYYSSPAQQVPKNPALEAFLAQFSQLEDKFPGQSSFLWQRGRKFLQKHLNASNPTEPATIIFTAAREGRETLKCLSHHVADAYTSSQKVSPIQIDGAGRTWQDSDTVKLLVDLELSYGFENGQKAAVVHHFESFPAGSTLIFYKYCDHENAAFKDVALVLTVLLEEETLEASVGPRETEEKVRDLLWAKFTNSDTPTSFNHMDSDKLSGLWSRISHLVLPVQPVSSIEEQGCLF

[6] = E. coli growth modulation, two-sided OD650, primary screen, E. coli filamentation project, strain DRC41, 24 h (AID 1093); settings: OD650, 24 h, higher = more signal, called active from +8 up or from −8 down;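 also: MC1000 strain lacking acrAB efflux and sulA so SOS filamentation is blocked; test concentration not given here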
[7] = small-molecule microarray binders of probe aLefty2, primary screen, biochemical, biotinylated probe, 635/667 nm fluorescence (AID 1094); settings: higher = more signal;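 also: score merges spot fluorescence near 667 nm with spot signal-to-noise ratio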
[8] = test system: Noggin (protein binding on small-molecule microarray); experiment: Noggin binders on small-molecule microarray, primary screen, biochemical, 635/667 nm fluorescence (AID 1095); settings: 635 nm fluorescence, higher = more signal;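 also: score merges 667 nm feature fluorescence with signal to noise over triplicate slides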
[9] = target: Neurogenic locus notch homolog protein 3 (Homo sapiens) (UniProt Q9UM47); experiment: NOTCH3 binders on small-molecule microarray, primary screen, biochemical, 635/667 nm fluorescence (AID 1096); settings: NOTCH3 binding, 635 nm fluorescence, higher = more signal
Sequence of Neurogenic locus notch homolog protein 3 (Homo sapiens) (Q9UM47 whole entry, looked up): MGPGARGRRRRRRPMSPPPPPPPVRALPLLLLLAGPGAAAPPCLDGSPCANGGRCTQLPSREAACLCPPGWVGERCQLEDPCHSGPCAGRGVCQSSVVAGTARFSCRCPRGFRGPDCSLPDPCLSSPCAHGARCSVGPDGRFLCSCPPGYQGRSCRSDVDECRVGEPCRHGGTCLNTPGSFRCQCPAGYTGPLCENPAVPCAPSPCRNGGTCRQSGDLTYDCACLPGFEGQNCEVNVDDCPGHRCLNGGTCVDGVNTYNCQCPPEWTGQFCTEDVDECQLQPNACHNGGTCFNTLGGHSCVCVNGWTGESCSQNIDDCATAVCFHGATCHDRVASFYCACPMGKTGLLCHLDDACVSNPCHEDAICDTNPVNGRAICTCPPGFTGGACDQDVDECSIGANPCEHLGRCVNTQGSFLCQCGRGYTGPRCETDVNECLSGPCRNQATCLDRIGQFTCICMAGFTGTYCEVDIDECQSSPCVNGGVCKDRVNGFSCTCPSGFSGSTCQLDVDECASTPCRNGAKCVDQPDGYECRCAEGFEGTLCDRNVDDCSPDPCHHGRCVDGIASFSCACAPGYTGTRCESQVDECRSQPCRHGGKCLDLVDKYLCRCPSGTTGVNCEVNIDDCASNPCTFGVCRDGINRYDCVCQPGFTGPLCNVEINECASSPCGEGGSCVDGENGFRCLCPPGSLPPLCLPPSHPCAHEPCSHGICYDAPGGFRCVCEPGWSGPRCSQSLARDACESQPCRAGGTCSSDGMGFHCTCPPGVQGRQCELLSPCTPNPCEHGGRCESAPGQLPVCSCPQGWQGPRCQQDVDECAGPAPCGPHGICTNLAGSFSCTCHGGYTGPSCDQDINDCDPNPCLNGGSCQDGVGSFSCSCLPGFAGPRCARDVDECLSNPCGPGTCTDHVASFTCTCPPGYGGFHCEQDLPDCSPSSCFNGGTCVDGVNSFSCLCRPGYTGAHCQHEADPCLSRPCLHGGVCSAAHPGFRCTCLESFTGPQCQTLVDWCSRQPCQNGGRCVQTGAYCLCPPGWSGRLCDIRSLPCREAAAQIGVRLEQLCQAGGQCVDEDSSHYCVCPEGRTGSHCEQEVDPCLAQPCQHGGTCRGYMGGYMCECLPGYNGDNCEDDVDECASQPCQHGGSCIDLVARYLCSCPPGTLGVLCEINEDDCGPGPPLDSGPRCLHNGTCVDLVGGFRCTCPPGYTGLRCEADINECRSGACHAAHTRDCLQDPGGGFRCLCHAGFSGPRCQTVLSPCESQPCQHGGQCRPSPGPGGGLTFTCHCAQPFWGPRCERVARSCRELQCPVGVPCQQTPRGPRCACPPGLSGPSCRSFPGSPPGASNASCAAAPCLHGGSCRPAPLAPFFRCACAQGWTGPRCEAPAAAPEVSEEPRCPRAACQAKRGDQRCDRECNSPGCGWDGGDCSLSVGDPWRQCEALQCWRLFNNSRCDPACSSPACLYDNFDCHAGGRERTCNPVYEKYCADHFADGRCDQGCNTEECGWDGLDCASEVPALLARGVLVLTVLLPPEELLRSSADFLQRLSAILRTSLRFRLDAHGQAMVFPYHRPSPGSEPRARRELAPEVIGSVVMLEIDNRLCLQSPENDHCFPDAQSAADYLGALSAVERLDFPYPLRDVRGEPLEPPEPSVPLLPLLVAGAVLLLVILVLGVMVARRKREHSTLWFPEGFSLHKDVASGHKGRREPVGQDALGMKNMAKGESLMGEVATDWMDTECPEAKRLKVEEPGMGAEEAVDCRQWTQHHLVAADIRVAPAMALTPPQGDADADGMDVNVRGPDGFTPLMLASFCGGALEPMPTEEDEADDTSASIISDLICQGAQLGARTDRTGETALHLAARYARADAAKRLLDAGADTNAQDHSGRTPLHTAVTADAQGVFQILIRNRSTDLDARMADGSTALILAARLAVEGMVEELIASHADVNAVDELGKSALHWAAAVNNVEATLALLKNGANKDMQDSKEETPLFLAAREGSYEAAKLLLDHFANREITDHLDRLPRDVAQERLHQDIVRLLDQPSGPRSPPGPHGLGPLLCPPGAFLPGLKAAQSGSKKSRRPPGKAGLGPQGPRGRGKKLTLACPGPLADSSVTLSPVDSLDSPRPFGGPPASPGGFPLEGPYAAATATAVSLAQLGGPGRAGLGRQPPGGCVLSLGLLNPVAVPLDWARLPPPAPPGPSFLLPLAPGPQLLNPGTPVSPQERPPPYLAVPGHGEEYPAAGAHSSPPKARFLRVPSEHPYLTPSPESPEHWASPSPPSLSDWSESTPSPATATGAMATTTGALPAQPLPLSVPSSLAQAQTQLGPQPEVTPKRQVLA

[10] = small-molecule microarray binders of probe aEGFR, primary screen, biochemical, biotinylated probe, 635/667 nm fluorescence (AID 1097); settings: higher = more signal;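 also: probe is a biotinylated anti-EGFR antibody binding compounds printed on slides; score combines fluorescence near 667 nm and signal to noise of each spot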

| SMILES | composite z-score [1] | z-score [2] | z-score [3] | z-score [4] | composite z-score [5] | z-score [6] | composite z-score [7] | composite z-score [8] | composite z-score [9] | composite z-score [10] |
| --- | --- | --- | --- | --- | --- | --- | --- | --- | --- | --- |
| CCCNC(=O)[C@@H]1c2ccccc2C(=O)N(Cc2ccccc2)[C@H]1c1ccc(CO)cc1 | 0.577 | 0.288 (inactive) | -0.45 (inactive) | 0.633 (inactive) | 2.12 | -1.04 (inactive) | 0.0553 | -0.344 | 0.0163 | -0.152 |
| COC(=O)[C@@]1(Cc2ccc(OC)cc2)[C@H]2c3cc(C(=O)N4CCCC4)n(Cc4ccccn4)c3C[C@H]2CN1C(=O)c1ccccc1 | 0.897 | 0.627 (inactive) | 0.482 (inactive) | 1.33 (inactive) | 3.86 | 0.245 (inactive) | 0.346 | -0.404 | 0.979 | 0.155 |
| O=C1C2C=CC(C(O)c3ccc(-c4ccccc4)s3)N(n3cnnc3)C2C(=O)N1Cc1ccccc1 (stereo not given) | 0.147 | -0.466 (inactive) | -11.7 (active) | -0.0238 (inactive) | 1.77 | -0.485 (inactive) | -0.0823 | -0.0489 | 0.225 | -0.0716 |
| CC(C)=CCCC(C)=CC(O)C1C=CC2C(=O)N(c3ccccc3)C(=O)C2N1Nc1ccccc1 (stereo not given) | 0.967 | 0.316 (inactive) | 0.171 (inactive) | 1.02 (inactive) | 2.89 | -1.99 (inactive) | 0.201 | -0.196 | 1.04 | 0.438 |
| COC(=O)[C@@]1(Cc2ccc(OC)cc2)[C@H]2c3cc(C(=O)N4CCCC4)n(Cc4cc(F)cc5c4OCOC5)c3C[C@H]2CN1C(=O)c1ccccc1 | -0.829 | -0.0795 (inactive) | -0.87 (inactive) | 0 (inactive) | 3.27 | -1.28 (inactive) | 0.499 | -0.307 | 0.77 | 0.241 |
| CC(C)N1C(=O)C[C@@](C(=O)NCc2ccccc2)(c2ccc([N+](=O)[O-])cc2)[C@H]1c1ccc(CO)cc1 | 1.01 | 0.296 (inactive) | -0.203 (inactive) | -0.881 (inactive) | 3.48 | 0.796 (inactive) | 0.16 | -0.112 | 0.199 | -0.167 |
| CC(C)C[C@@H]1NC(=O)[C@H]2C[C@@H](C(=O)NCCCCCCNC(=O)CS)[C@@H](c3cccc(OCCO)c3)N2C1=O | 1.4 | -2 (inactive) | 0.251 (inactive) | 0.24 (inactive) | 2.85 | 0.645 (inactive) | -0.108 | 1.7 | 1.04 | 0.0798 |
| COc1ccc(CCNC(=O)[C@@]2(Sc3ccc(C)cc3)CC(=O)N(Cc3ccccc3Cl)[C@@H]2c2ccc(CO)cc2I)cc1 | 1.26 | -1.62 (inactive) | -3.24 (inactive) | 1.72 (inactive) | 1.8 | 0.68 (inactive) | 0.0349 | -0.284 | -0.788 | -0.185 |
